High-throughput results deposited in PubChem BioAssay by National Center for Advancing Translational Sciences (NCATS).
Many of the other results were omitted from the sample, so hits are more common in it than they were.
HttQ103 aggreg: mutant huntingtin aggregation inhibition | PC12 HttQ103-GFP aggregates, Acumen cytometry, 40 h | Potency, µM (top dose mostly 46.1 µM), most hits filed as inhibitors | 1.1% of 220,000 active | AID 1688; note: nearly all actives have a fitted effect of over 60% in size
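Read-out: GFP aggregate count by laser scanning cytometer (488 nm excitation, 500-530 nm emission, 1–25 µm objects >6 SD above background). Cells: PC12, inducible HTTex1-Q103-GFP, 100 nM tebufenozide; compounds titrated.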
GALK inh: inhibitors of human galactokinase. P51570. Purified GALK, Kinase-Glo residual ATP luminescence. Potency, µM (highest dose often 57.5 µM), usual class: inhibitors. 0.007% of 270,000 active. AID 1868
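Human GALK (5 nM) with 35 uM ATP and 100 uM galactose in 20 mM HEPES pH 8.0, 5 mM MgCl2, 60 mM NaCl, 1 mM DTT, 0.01% BSA. After 1 h at room temperature, leftover ATP was read by Kinase-Glo Plus luminescence.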
HTT ATP protect: cytoprotection in Huntington HTT-Q103 PC12 cell model | PC12 HTT-Q103 induced, cytoprotection, ATP luminescence, 40 h | Potency, µM (series often up to 56.4 µM), usual class: activators | 0.14% of 230,000 active; note: nearly all actives have a fitted effect of over 45% in size
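ATP quantification (ATPlite) reports survival of PC12 cells in which tebufenozide, 100 nM final, switches on Htt exon 1 with 103 glutamines linked to GFP; compounds are titrated.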
PI4K2A inh: PI4K2A (human) kinase inhibition. Q9BTU6. purified PI4K2A, ADP-Glo luminescence, 1 h; stronger effect = lower value. activity change, negative = inhibition, % at 76.9 µM. 0.13% of 420,000 active; in the data active = activity change below about -50%; inconclusive = mostly about -30% to -49%
Target sequence (Q9BTU6 whole entry, looked up): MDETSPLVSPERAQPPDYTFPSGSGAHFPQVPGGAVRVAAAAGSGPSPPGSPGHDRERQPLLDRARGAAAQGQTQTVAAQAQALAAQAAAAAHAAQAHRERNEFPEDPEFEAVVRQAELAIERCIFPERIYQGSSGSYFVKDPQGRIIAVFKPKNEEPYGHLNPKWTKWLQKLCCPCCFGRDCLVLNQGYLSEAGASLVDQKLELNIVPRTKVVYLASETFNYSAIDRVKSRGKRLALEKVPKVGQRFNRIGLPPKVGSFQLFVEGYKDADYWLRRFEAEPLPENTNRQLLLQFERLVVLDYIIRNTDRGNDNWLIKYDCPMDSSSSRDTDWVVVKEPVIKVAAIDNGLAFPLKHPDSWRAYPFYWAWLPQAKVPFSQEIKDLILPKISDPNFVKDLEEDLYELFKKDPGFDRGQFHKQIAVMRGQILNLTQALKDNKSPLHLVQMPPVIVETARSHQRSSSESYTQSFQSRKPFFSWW
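PI4K2A activity was measured by ADP-Glo luminescence: enzyme (4 ug/mL stock) and phosphatidylinositol (1.2 mM stock) in Tris pH 7.5/MgCl2/EGTA/Triton X-100 buffer were reacted with ATP (300 microM stock) for one hour at ambient temperature.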
Each line names hits and unclear results; the compound was inactive in the other large screens. Unless noted, calls come from the whole dose curve; as a rule, active = well fitted curve in the direction sought with a large enough effect; inconclusive = small, poorly fitted or top-dose-only effect, or another doubt; inactive = no such curve, though single readings can be large; an effect the other way counts as inactive or inconclusive.

CC(NC(=O)CCCCCN1C(=O)c2ccccc2C1=O)c1ccc2c(c1)CCCC2 (stereo unspecified)	none
O=C(NC1CCCCN(Cc2cccc(C(F)(F)F)c2)C1=O)c1c(F)cccc1F (stereo unspecified)	none (no result: HttQ103 aggreg, GALK inh, HTT ATP protect)
CCOC(=O)[C@]12CCCC=C1N(Cc1ccc(OC)cc1)C(=O)[C@@H]2CC(=O)NCc1cccc(C(F)(F)F)c1	none (no result: HttQ103 aggreg, GALK inh, HTT ATP protect)
Cc1cc(C(=O)CSc2nc3ccccc3c(=O)n2C)c(C)n1Cc1ccc2c(c1)OCO2	HttQ103 aggreg 1µM
COC(=O)[C@]12C[C@H](CC(=O)NCCCN3CCCC3=O)C(=O)N(CCc3ccc(OC)c(OC)c3)C1=C[C@H](C1CCCC1)O[C@@H]2C	none (no result: HttQ103 aggreg, GALK inh, HTT ATP protect)
O=C1Cc2cc(S(=O)(=O)N3CCN(c4ccccc4)CC3)ccc2N1	none (no result: HttQ103 aggreg, GALK inh, HTT ATP protect)
Nc1cc2ccncc2c2ccccc12	HttQ103 aggreg 0.355µM
COC(=O)c1sccc1NC(=O)Nc1cc(OC)ccc1OC	none (no result: HttQ103 aggreg, HTT ATP protect)
Cc1ccc(S(=O)(=O)/N=C2\C=C(NS(=O)(=O)c3ccccc3)C(=O)c3ccccc32)c(C)c1	none (no result: HttQ103 aggreg, GALK inh, HTT ATP protect)
Cc1nc(Nc2ccc(Cl)cc2Cl)sc1C(=O)Nc1ccccc1	HttQ103 aggreg inconclusive
COc1ccc(S[C@]2(C(=O)N3CCN(C(C)=O)CC3)CC(=O)N(C(=O)Nc3ccc(C)c(Cl)c3)[C@@H]2c2ccc(OC)cc2)cc1	none (no result: HttQ103 aggreg, GALK inh, HTT ATP protect)
CCN(CC)c1ccc(/C=N/N=C(N)N)c(O)c1	HttQ103 aggreg 0.71µM
CCC(C)NS(=O)(=O)c1ccc2[nH]c(=O)oc2c1 (stereo unspecified)	none (no result: HttQ103 aggreg, GALK inh, HTT ATP protect)
O=C(O)c1cc(O)c2c(c1)[C@H]([C@H]1c3cc(C(=O)O)cc(O)c3C(=O)c3c(O[C@@H]4O[C@H](CO)[C@@H](O)[C@H](O)[C@H]4O)cccc31)c1cccc(OC3O[C@H](CO)[C@@H](O)[C@H](O)[C@H]3O)c1C2=O (stereo partly specified)	PI4K2A inh -64 (no result: HttQ103 aggreg, GALK inh, HTT ATP protect)
CC(C)(C)c1ccc(N/N=C(\C#N)S(=O)(=O)C(C)(C)C)cc1	HttQ103 aggreg inconclusive
O=C(NCCO)[C@H](Cc1ccccc1)NC1(C(=O)NCCc2c[nH]c3ccccc23)CCCCC1	none (no result: HttQ103 aggreg, GALK inh, HTT ATP protect)
COc1ccc(-n2c(SCc3ccc([N+](=O)[O-])cc3)nnc2-c2ccccc2)cc1	none (no result: GALK inh)
O=C(CCl)N(c1ccccc1)C1CCS(=O)(=O)C1 (stereo unspecified)	HttQ103 aggreg 8.91µM
CC(C)(C)OC(=O)n1cc(-c2ccccc2)c2c(-c3ccccc3)c(O)ccc21	none (no result: HttQ103 aggreg, GALK inh, HTT ATP protect)
CCCC(=O)NC(c1cccs1)c1cc([N+](=O)[O-])c2cccnc2c1O (stereo unspecified)	HttQ103 aggreg 11µM
CC(=O)Nc1ccc(C(=O)N/N=C/c2ccccc2OC(=O)c2ccc(Cl)cc2)cc1	HttQ103 aggreg inconclusive (no result: GALK inh)
Cc1ccc(CNc2ncnc(N)c2[N+](=O)[O-])cc1	HttQ103 aggreg 4.47µM
CN1C(=CC=C2C=C(I)C(=O)C(I)=C2)C(C)(C)c2ccccc21	none
Cc1ccccc1NC(=O)C(=Cc1ccc(C(=O)O)cc1)C(=O)Nc1ccccc1C	HttQ103 aggreg 6.3µM
CCOC(=O)/C(C#N)=C/c1ccc(OC(=O)c2ccco2)c(OCC)c1	HttQ103 aggreg 8.9µM
Cc1nc2ccccc2n1/N=C/c1ccc([N+](=O)[O-])s1	HttQ103 aggreg 5.01µM
Cc1ccc(CNC(=O)C(Cc2ccccc2)NS(=O)(=O)c2cccs2)cc1 (stereo unspecified)	HttQ103 aggreg inconclusive
O=C(Cn1cnc([N+](=O)[O-])n1)N/N=C/c1cc(Cl)ccc1O	HttQ103 aggreg 11.2µM
C=CCc1cc(C(=O)N2CCCCC2)ccc1O	HttQ103 aggreg 22µM
NC(=O)c1sc2nc3c(c(-c4ccco4)c2c1N)CCC3	HttQ103 aggreg 4.5µM, HTT ATP protect inconclusive
Nc1ccc(N2CCCCC2)c2nonc12	PI4K2A inh -54
COc1ccc(-c2cn(-c3ccc(Br)cc3)c3[n+]2CCS3)cc1	none
CCN(CC)S(=O)(=O)c1ccc(Oc2ccccc2)cc1	HttQ103 aggreg 15.8µM
NS(=O)(=O)c1ccc(NC(=S)N2CCN(Cc3ccc(Cl)c(Cl)c3)CC2)cc1	HttQ103 aggreg 22µM
S=C(NCCC(c1ccccc1)c1ccccc1)Nc1ccccc1Cl	HttQ103 aggreg 20µM
CC(=O)OC[C@@]12C(=O)[C@@H](O)[C@@H](C)[C@]3(C[C@@H](c4ccoc4)O[C@@H]3OC(C)=O)[C@H]1CCC[C@]21CO1	none (no result: HttQ103 aggreg, GALK inh, PI4K2A inh)
Cn1cccc1CC(=O)NN=C/C=C\c1ccco1	PI4K2A inh -52 (no result: HttQ103 aggreg, GALK inh, HTT ATP protect)
CCOc1ccc(Nc2ncnc3ccc([N+](=O)[O-])cc23)cc1	HttQ103 aggreg 7.9µM
CCC(SCC(=O)OC)C(=O)Nc1nnc(C(C)C)s1 (stereo unspecified)	none
O=S(c1cc(Cl)cc(Cl)c1O)c1cc(Cl)cc(Cl)c1O	none (no result: GALK inh)
CC(C)(C)C1CCC2(CC1)C(C#N)=C(SCC(=O)NC1CCCCC1)NC(=O)C2C#N (stereo unspecified)	HttQ103 aggreg 11.2µM
Cc1ccccc1N=C/C=C1\N(C)c2ccccc2C1(C)C	HttQ103 aggreg 14µM
C=CCn1c(SCC(=O)Nc2ccc(CCCC)cc2)nnc1-c1ccc(Cl)cc1	none (no result: HttQ103 aggreg, GALK inh, HTT ATP protect)
Cc1ccc(-c2c3c(nc4sc(C(N)=O)c(N)c24)CCCC3)o1	none (no result: GALK inh, HTT ATP protect)
C[C@H]1[C@@H](OC(=O)Nc2ccccc2Cl)CC[C@@]23CCCN2C(=O)CCC[C@@H]13	none (no result: HttQ103 aggreg, GALK inh, HTT ATP protect)
N#Cc1ccc(NC(=O)Nc2ccc(Cl)cc2)cc1	HttQ103 aggreg 25.1µM
N#CC1=C(SCC(=O)NC23CC4CC(CC(C4)C2)C3)NC(=O)C(C#N)C12CCCCC2 (stereo unspecified)	HttQ103 aggreg 3.55µM
COc1ccc(-n2c(COc3ccc(C)cc3)nnc2SCC(=O)Nc2ccc(S(=O)(=O)Nc3cc(C)nc(C)n3)cc2)cc1	none (no result: HttQ103 aggreg, GALK inh, HTT ATP protect)
COc1ccc2cc3c(N)nn(C(=O)C4CCC(C(C)(C)C)CC4)c3nc2c1 (stereo unspecified)	HttQ103 aggreg 10µM (no result: GALK inh, HTT ATP protect)
COc1ccc(-n2cnc(N)c2C(=O)c2cccc([N+](=O)[O-])c2)cc1	HttQ103 aggreg 8.9µM
CCOC(=O)CC[C@H]1CC[C@]2(CCCN(S(C)(=O)=O)C2)O1	none (no result: HttQ103 aggreg, GALK inh, HTT ATP protect)
COc1ccc2cc3c(N)nn(C(=O)c4ccc(F)cc4Cl)c3nc2c1	none (no result: HttQ103 aggreg, GALK inh, HTT ATP protect)
O=C(NC1CCCCC1)C(c1ccc(F)cc1)N(Cc1ccco1)C(=O)CN1C(=O)c2ccccc2S1(=O)=O (stereo unspecified)	HttQ103 aggreg 22µM (no result: GALK inh)
NCC1OC(O[C@H]2[C@H](O)[C@@H](OC3C(O)C(N)CC(N)C3OC3OC(CO)C(O)C(O)C3N)O[C@@H]2CO)C(N)C(O)C1O (stereo partly specified)	none (no result: HttQ103 aggreg, GALK inh, HTT ATP protect)
Cc1nc(Nc2ccc(Cl)c(Cl)c2)sc1C(=O)Nc1ccccc1	HttQ103 aggreg 25µM
O=C(O)c1cc(O)c2c(c1)[C@@H]([C@H]1c3cc(C(=O)O)cc(O)c3C(=O)c3c(O[C@@H]4O[C@H](CO)[C@@H](O)[C@H](O)[C@H]4O)cccc31)c1cccc(OC3O[C@H](CO)[C@@H](O)[C@H](O)[C@H]3O)c1C2=O (stereo partly specified)	none (no result: HttQ103 aggreg, GALK inh, HTT ATP protect)
CCn1c(SCC(=O)NCc2ccco2)nc2ccccc2c1=O	none
Cc1ccc(Cl)c(OCC(O)CNC(C)(C)C)c1 (stereo unspecified)	none (no result: HttQ103 aggreg, GALK inh, HTT ATP protect)
O=C(O)C1CCCN1C(=O)Nc1ccccc1 (stereo unspecified)	HttQ103 aggreg 1.12µM
c1ccc(-c2ccc(-c3nc(-c4ccccn4)no3)cc2)cc1	PI4K2A inh -93.6
Cc1ccc(S(=O)(=O)/N=C2/C=C(Sc3ncn[nH]3)C(=O)c3ccccc32)c(C)c1	HttQ103 aggreg 5.01µM (no result: PI4K2A inh)
